Results filed as inconclusive are left out. A call without a number means that no potency is given here. Activity calls are given as the source filed them. Unless noted, how the calls were made is not given here.
Experiment: qHTS profiling of the MIPE4 collection as inhibitors of Plasmodium falciparum (HB3) proliferation (AID 743347)
Settings: P. falciparum HB3 in erythrocytes, SYBR Green DNA, 72 h; at 28.5 µM (top of the series) unless noted
Procedure, shortened: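 Parasite DNA was quantified by SYBR Green I fluorescence (ex 485, em 535 nm) after overnight lysis in saponin/Triton buffer at room temperature. Cultures at 0.3% parasitemia and 2.5% hematocrit were first exposed to compound for 72 h at 37 C; signals were normalised to artemisinin (0.29 uM) and vehicle wells.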
Compound `C[C@H](CCC(=O)O)[C@H]1CC[C@H]2[C@H]3[C@@H](CC[C@]12C)[C@@]1(C)CC[C@@H](O)C[C@H]1C[C@@H]3O` has a growth, % of control of 23.1%. For `O=c1[nH]c(=O)n([C@H]2C[C@@H](O)[C@@H](CO)O2)cc1C=CBr`, the growth, % of control was 652%. With `NC1=N[C@H]2[C@H](CS[C@H]2CCCCC(=O)O)N1` the growth, % of control was 44.4% [at 9.64 µM].

Experiment: qHTS for Inhibitors of the Functional Ribonucleoprotein Complex (vRNP) of Lassa (LASV) Arenavirus: LASV Primary Screen - GLuc reporter signal (AID 1347082; calls by dose curve; tested in HEK293 reporter line; further: nearly all actives have a fitted effect of over 60% in size; further: potency means the concentration at half of the fitted maximal effect)
Settings: LASV minigenome vRNP, Gaussia luciferase reporter; series mostly up to 57.5 µM
For `C[C@H](CCC(=O)O)[C@H]1CC[C@H]2[C@H]3[C@@H](CC[C@]12C)[C@@]1(C)CC[C@@H](O)C[C@H]1C[C@@H]3O`, the Potency was “inactive”. With `CNC(=O)c1c(F)cccc1Nc1nc(Nc2cc3c(cc2OC)CCN3C(=O)CN(C)C)nc2[nH]ccc12` the Potency was “inactive”. In the case of `C[S+](C)CCC(N)C(=O)O` (centres undefined), the Potency is reported as “inactive”. For `O=c1[nH]c2cc(Cl)c(Cl)cc2[nH]c1=O`, the Potency was “inactive”. For `O=C1c2ccccc2-c2n[nH]c3cccc1c23`, the Potency was “inactive”. In the case of `O=C(O)CCCCCC(=O)NN=C1CCCC1`, the Potency is reported as “inactive”. With `CCN(CC)CCNC(=O)c1ccc2nc(-c3ccccc3)c(-c3ccc(CN4CCC(n5c(=O)[nH]c6ccccc65)CC4)cc3)nc2c1` the Potency was 34.3 µM (active). With `Oc1ccc(-c2ccc(-c3cc(Nc4cccc(CNC5CC5)c4)n[nH]3)cc2)c(O)c1` the Potency was 24.3 µM (active). In the case of `CC(C)C[C@H](CC(=O)O)C(=O)N[C@@H](Cc1c[nH]c2ccccc12)C(=O)N[C@@H](C)c1ccccc1`, the Potency is reported as “inactive”. In the case of `N=c1ccn2c(n1)O[C@H]1[C@H](O)[C@@H](CO)O[C@H]12`, the Potency is reported as “inactive”. In the case of `COC(=O)Nc1ccc(-c2nc(N3CCOCC3)c3cnn(C4CCN(Cc5cccnc5)CC4)c3n2)cc1`, the Potency is reported as 0.109 µM (active). In the case of `COc1cc(F)c(F)c(Nc2ccc(I)cc2F)c1NS(=O)(=O)C1(C[C@H](O)CO)CC1`, the Potency is reported as “inactive”. In the case of `CCNc1cc(NC2CCC(O)CC2)nc(Nc2ccc3c(ccn3Cc3ccccc3)c2)n1` (centres undefined), the Potency is reported as “inactive”. For `Cc1ccc2nc(NC(=O)CSc3nc4c(c(=O)n3-c3ccccc3)SCC4)sc2c1`, the Potency was 19.3 µM (active). In the case of `Cn1cc(C[C@@H](N)C(=O)O)c2ccccc21`, the Potency is reported as “inactive”. With `CC(C)=CC[C@@H](O)C1=CC(=O)c2c(O)ccc(O)c2C1=O` the Potency was “inactive”. In the case of `OC[C@H]1O[C@@H](n2cnc3c(NC4CCCC4)ncnc32)[C@H](O)[C@@H]1O`, the Potency is reported as “inactive”. In the case of `COc1ccc(Nc2cc(-c3cnc(N)nc3)nc(N3CCOCC3)n2)cn1`, the Potency is reported as 12.2 µM (active). For `CC(C)C(C)C=CC(C)C1CCC2C3=CC=C4CC(O)CCC4(C)C3CCC21C` (centres undefined), the Potency was 27.3 µM (active). For `COc1cc(O)c2c(c1)C1OC1C[C@H](O)[C@H](O)C(=O)C=CC[C@H](C)OC2=O` (some centres undefined), the Potency was 34.3 µM (active). For `O=C1NC(O)CCN1[C@@H]1O[C@H](CO)[C@H](O)[C@H]1O` (some centres undefined), the Potency was “inactive”. In the case of `CN(C)C(=O)/N=N/C(=O)N(C)C`, the Potency is reported as “inactive”. With `O=C(Nc1ccc(Oc2ccnc3[nH]ccc23)c(F)c1)c1cccn(-c2ccc(F)cc2)c1=O` the Potency was “inactive”. In the case of `CCC(C(=O)O)C1CCC(C)C(C(C)C(O)C(C)C(=O)C(CC)C2OC3(C=CC(O)[C@@]4(CC[C@](C)(C5CC[C@@](O)(CC)C(C)O5)O4)O3)C(C)CC2C)O1` (some centres undefined), the Potency is reported as 3.43 µM (active). With `O=c1[nH]c(=O)n([C@H]2C[C@@H](O)[C@@H](CO)O2)cc1C=CBr` the Potency was “inactive”. For `CCCn1c(=O)c2[nH]c(-c3cnn(Cc4cccc(C(F)(F)F)c4)c3)nc2n(CC)c1=O`, the Potency was “inactive”. For `Cc1cc(Cl)ccc1OCCCC(=O)NO`, the Potency was “inactive”. In the case of `CC(C)c1cc(-c2n[nH]c(=O)n2-c2ccc3c(ccn3C)c2)c(O)cc1O`, the Potency is reported as 0.385 µM (active). With `N[C@@]1(C(=O)O)CS(=O)(=O)[C@H]2[C@H](C(=O)O)[C@H]21` the Potency was “inactive”. For `Cc1ccc2nc(NCCN)c3ncc(C)n3c2c1`, the Potency was 17.2 µM (active). For `COc1cc(Nc2ncc(F)c(Nc3ccc4c(n3)N(COP(=O)(O)O)C(=O)C(C)(C)O4)n2)cc(OC)c1OC`, the Potency was “inactive”. For `CCc1ccc(C(=O)Nc2cc(CN3CCN(C)CC3)cc(C(F)(F)F)c2)cc1C#Cc1cnc2ccnn2c1`, the Potency was “inactive”. In the case of `CC=C(C)C(=O)O[C@H]1C(C)=C[C@]23C(=O)[C@@H](C=C(CO)[C@@H](O)[C@]12O)[C@H]1[C@@H](C[C@H]3C)C1(C)C`, the Potency is reported as “inactive”. In the case of `O=C(CCCCCCNC(=O)c1cnc(N(c2ccccc2)c2ccccc2)nc1)NO`, the Potency is reported as “inactive”. With `NC1=N[C@H]2[C@H](CS[C@H]2CCCCC(=O)O)N1` the Potency was “inactive”. With `C=CCn1c(=O)c2c(nc(-c3ccc(S(=O)(=O)O)cc3)n2C)n(C)c1=O` the Potency was “inactive”.
